# Data: article PMC5540273 (PLoS ONE, 2017)
# Tested on: T1, JNK3
# T1 construct: gene MAPK10
# Details: concentration: 1 μM, replicates: in singlicate; n = 1
# 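Note: KINOMEscan kinase panel screen.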
row,Compound,%Inh [%]
1,COc1cc2c(cc1OC[C@@H](O)CO)ncc1c3ccc(C#N)cc3[nH]c21,0
2,O=C(NCCCN1CCOCC1)c1cccc(Nc2nccc(Nc3ccc(Oc4ccccc4)cc3)n2)c1 [GW663929],16
3,Cc1ccc(NC(=O)c2ccnc(N3CCN(C)CC3)c2)cc1-c1ccc(C(=O)NCC2CC2)cc1 [GW775604],0
4,O=C(Nc1n[nH]c2cc(-c3cccc(F)c3)ccc12)C1CC1 [SB-735464],17
5,COc1ccc(Nc2nccc(N3CCC(NC(=O)Nc4cccc(C(C)=O)c4)C3)n2)cc1 (centres unmarked) [GSK1379731],4
6,COCCNC(=O)c1ccc(-c2cc(C(=O)NC3CC3)cc(F)c2C)cc1 [GW868318],19
7,COc1ccc(CNC(=O)NC2CCN(c3ccnc(Nc4ccc(OC)cc4)n3)C2)cc1 (centres unmarked) [GSK1379727],9
8,Nc1nccc(-c2c(-c3ccc(F)cc3)ncn2C2CCN(CC(F)(F)F)CC2)n1 [SB-236560],89
9,O=C(NCCNc1ccnc(Nc2ccc(F)cc2)n1)Nc1ccccc1F [GSK1379880],11
10,O=C(Nc1cccc(-c2nn3ncccc3c2-c2ccnc(Nc3cccc(C(F)(F)F)c3)n2)c1)c1c(F)cccc1F [GSK299495],14
11,COc1ccc(Nc2ncc(C#N)c(Nc3ccccc3C(N)=O)n2)cc1N1CCN(C)CC1.Cl [GSK1558669],99.9
12,O=c1cc(N2CCOCC2)nc2n(Cc3cccc4ccccc34)ccn12 [GSK2333389],0
13,Fc1ccc(-c2ncn(CCCN3CCOCC3)c2-c2ccccn2)cc1 [SB-211742],0
14,CN1c2ccc(NCc3ccc(F)cc3)cc2-c2c(cnn2C)S1(=O)=O,0
15,Nc1nc(-c2ccc3c(N)n[nH]c3c2)cc(N2CCCC2)n1 [GSK2227430],0
16,[2H]C([2H])(c1cccc(C(F)(F)F)c1C)n1ccn2c(=O)nc(N3CCOCC3)cc12 [GSK2336394],9
17,COc1cc2ncn(-c3cc(OCc4sccc4Cl)c(C(N)=O)s3)c2cc1OC [GSK448459],7
18,COc1cc2c(cc1OCCN1CCN(C)CC1)ncc1c3ccc(C#N)cc3[nH]c21,0
19,Cc1nnc(-c2ccc3occ(-c4ccc(C(C)O)cc4)c3c2)o1 (centres unmarked),0
20,Cn1cc(-c2ccc3c(c2)CCN3C(=O)Cc2ccccc2Cl)c2c(N)ncnc21 [GSK2608885],6
